4 compounds from PubChem BioAssay AID720690 (Broad Institute, 2013) can be followed below.

Molecules are shown by their SMILES. Potency and affinity values are given separately. A number with no mark means an inactive call.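 The calls were made as follows: active = every repeat run showing a signal drop whose fitted half-maximal concentration is at most twice the top tested concentration; inconclusive = repeat runs disagree, or flat partial drop, or poor fit; inactive = the rest.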

The nature of the assay: general mammalian cell viability loss – activator set, cherry-pick, cytotoxicity control for miR-122 modulator project, dose response (AID 720690).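 Also: 0% = neutral control wells and -100% = MG132 cytotoxic control wells.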 The note with it: HEK293T viability, CellTiter-Glo luminescence, 48 h; series mostly up to 26 µM; activity change, negative = cytotoxicity: at the top concentration. (In general: ATP-based viability assays read luminescence as a measure of living cells.)
Regarding `COc1cccc(CNC(=O)C[C@H]2CC[C@@H]3[C@H](COc4ccc(NC(C)=O)cc4C(=O)N3C)O2)c1`, the “activity change, negative = cytotoxicity” value is -12.8%.

For the compound `Cc1noc(C)c1NC(=O)Nc1ccc2c(c1)C(=O)N(C)[C@@H]1CC[C@H](CC(=O)N[C@H]3CCN(Cc4ccccc4)C3)O[C@H]1CO2`, the “activity change, negative = cytotoxicity” value is 11%. Take `O=C(Nc1ccccc1F)N1C[C@H]2[C@@H](c3ccccc31)[C@@H](CO)N2C(=O)C1CC1`: the “activity change, negative = cytotoxicity” value is -1.84%. Turning to `CCCNC(=O)N1C[C@@H]2[C@H](c3ccccc31)[C@H](CO)N2C(=O)C1CCOCC1`, the “activity change, negative = cytotoxicity” value was -4.34%.
